Of roughly 21,000 targets only a part is listed; those with the largest changes were picked by preference.
Assays:
[1] = target: SARS_P49591_431_VEFVHMLNATMCATTR (UniProt P49591); test: probe-labelled cysteine peptide fold change vs DMSO (competition) (log2 fold change); higher = less target engagement (more negative = stronger competition); details: THP-1, incubation time: 4 h
[2] = target: SLFN11_Q7Z7L1_842_VVQLSDACDMLGDHIVLDSVRR (UniProt Q7Z7L1); test: as above; details: THP-1, incubation time: 4 h
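Further: competitive chemoproteomic profiling in live THP-1 cells with an iodoacetamide desthiobiotin (IA-DTB) probe, comparing probe-labelled peptide intensities in compound-treated cells against DMSO-treated controls.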

UniProt Q7Z7L1, sequence (Q7Z7L1 whole entry, looked up): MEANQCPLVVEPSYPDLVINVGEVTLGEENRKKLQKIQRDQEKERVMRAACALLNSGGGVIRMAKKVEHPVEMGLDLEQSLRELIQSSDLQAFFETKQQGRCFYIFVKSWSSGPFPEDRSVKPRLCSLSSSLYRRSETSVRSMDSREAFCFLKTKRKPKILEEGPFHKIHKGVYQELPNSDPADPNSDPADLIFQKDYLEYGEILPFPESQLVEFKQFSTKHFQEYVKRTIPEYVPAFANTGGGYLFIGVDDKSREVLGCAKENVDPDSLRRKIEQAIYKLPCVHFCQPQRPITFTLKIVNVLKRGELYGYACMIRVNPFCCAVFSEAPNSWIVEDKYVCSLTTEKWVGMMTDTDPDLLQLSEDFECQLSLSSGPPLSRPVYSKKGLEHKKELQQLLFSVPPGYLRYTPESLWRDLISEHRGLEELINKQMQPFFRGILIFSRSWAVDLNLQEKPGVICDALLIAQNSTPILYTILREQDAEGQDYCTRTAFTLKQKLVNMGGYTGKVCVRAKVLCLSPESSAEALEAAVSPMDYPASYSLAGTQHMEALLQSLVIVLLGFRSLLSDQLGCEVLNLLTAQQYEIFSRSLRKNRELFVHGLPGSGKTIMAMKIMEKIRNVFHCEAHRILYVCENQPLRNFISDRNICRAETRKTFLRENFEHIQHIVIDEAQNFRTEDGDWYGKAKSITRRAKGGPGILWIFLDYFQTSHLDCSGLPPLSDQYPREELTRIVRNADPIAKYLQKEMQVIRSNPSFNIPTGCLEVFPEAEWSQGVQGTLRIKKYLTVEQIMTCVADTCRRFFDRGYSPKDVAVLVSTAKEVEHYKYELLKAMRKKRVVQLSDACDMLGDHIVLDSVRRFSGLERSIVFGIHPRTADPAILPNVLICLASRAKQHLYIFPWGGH
UniProt P49591, sequence (P49591 whole entry, looked up): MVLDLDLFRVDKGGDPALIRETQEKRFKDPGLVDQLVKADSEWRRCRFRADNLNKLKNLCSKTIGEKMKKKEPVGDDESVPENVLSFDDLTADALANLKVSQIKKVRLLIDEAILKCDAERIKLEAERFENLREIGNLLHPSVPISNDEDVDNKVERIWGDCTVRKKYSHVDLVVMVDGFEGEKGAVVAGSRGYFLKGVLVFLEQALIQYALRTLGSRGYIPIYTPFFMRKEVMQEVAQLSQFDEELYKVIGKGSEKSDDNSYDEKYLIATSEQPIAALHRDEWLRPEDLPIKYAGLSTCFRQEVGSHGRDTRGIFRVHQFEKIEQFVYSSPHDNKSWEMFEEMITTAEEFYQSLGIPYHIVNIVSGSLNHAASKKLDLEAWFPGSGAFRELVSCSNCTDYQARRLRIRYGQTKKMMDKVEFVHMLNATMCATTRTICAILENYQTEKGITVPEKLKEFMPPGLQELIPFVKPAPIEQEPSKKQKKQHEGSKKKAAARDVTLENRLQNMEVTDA

Structure (SMILES): CC1Cc2ccccc2N1C(=O)C1CCCN(C(=O)CCl)C1 (mixture of isomers) [TRIM25 ligand 11 (diastereomer mixture)]
- probe-labelled cysteine peptide fold change ([1]; 10 µM): 0.102
- probe-labelled cysteine peptide fold change ([1]; 50 µM): 0.113
- probe-labelled cysteine peptide fold change ([2]; 10 µM): 0.174
- probe-labelled cysteine peptide fold change ([2]; 50 µM): 0.0323

From the supplement of paper PMC12067093, “Discovery and optimisation of a covalent ligand for TRIM25 and its application to targeted protein ubiquitination” (Chemical Science, 2025)
